Measurements reported in PubChem BioAssay (NCATS).
Records with an inconclusive call do not appear. A call without a number means that no potency is given here. Activity calls are given as the source filed them. The call rests on the fitted dose curve; in most records, active means well fitted cell-killing curve with a large enough effect; inconclusive means small, poorly fitted or top-dose-only effect, or effect the other way; inactive means no such curve, though single readings can be large or run the other way.

Assay: Quantitative High-Throughput drug screen in 47 multiple myeloma cell lines against the NCATS MIPE library collection: OCIMY1_PLB cell viability assay (AID 1918979); further: nearly all actives have a fitted effect of over 35% in size
Details: OCI-MY1 myeloma viability, CellTiter-Glo ATP, 48 h; series mostly up to 45.8 µM
Method in brief: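 Plated at 500 cells per well, myeloma lines received MIPE 4.0 compounds by pin tool. Following 48 h culture at 37 °C, CellTiter-Glo luminescence gave viability relative to DMSO and media-only controls.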
Potency means the concentration at half of the fitted maximal effect.

Q: With `COC(=O)Nc1nc2ccc(C(=O)c3ccccc3)cc2[nH]1` as the molecule, how does the Potency read?
A: The Potency was 833 nM (active).

Q: For `CC(C(=O)O)c1ccc2c(c1)CC(=O)c1ccccc1S2` (stereo not drawn), which Potency is on record?
A: Its Potency is “inactive”.

Q: Which Potency does the source give for `CCN(CC)CCn1c(=O)c(Cc2ccc(OC)cc2)nc2ccccc21` here?
A: The Potency was “inactive”.

Q: With `CCOC(=O)c1ccc(C#Cc2ccc3c(c2)C(C)(C)CCS3)nc1` as the molecule, how does the Potency read?
A: Its Potency is “inactive”.

Q: Which Potency does the source give for `CNC1CCCN(c2c(F)cc3c(=O)c(C(=O)O)cn(C4CC4)c3c2OC)C1` (stereo not drawn) here?
A: Its Potency is “inactive”.

Q: Which Potency does the source give for `Cc1nnc(NS(=O)(=O)c2ccc(N)cc2)s1` here?
A: Its Potency is “inactive”.

Q: With `CNS(=O)(=O)Cc1ccc2[nH]cc(CCN(C)C)c2c1` as the molecule, how does the Potency read?
A: Its Potency is “inactive”.

Q: With `NC(=O)c1cccnc1` as the molecule, how does the Potency read?
A: Its Potency is “inactive”.

Q: Which Potency does the source give for `Cc1cccc(N(C)C(=S)Oc2ccc3ccccc3c2)c1` here?
A: Its Potency is “inactive”.

Q: For `CS(=O)(=O)c1ccc([C@@H](O)[C@@H](CO)NC(=O)C(Cl)Cl)cc1`, which Potency is on record?
A: Its Potency is “inactive”.

Q: Which Potency does the source give for `Nc1ccc(S(=O)(=O)Nc2ccccn2)cc1` here?
A: The Potency was “inactive”.

Q: Which Potency does the source give for `CC(C)(C#N)c1cc(Cn2cncn2)cc(C(C)(C)C#N)c1` here?
A: The Potency was “inactive”.

Q: With `NS(=O)(=O)c1cc2c(cc1Cl)NC(C(Cl)Cl)NS2(=O)=O` (stereo not drawn) as the molecule, how does the Potency read?
A: Its Potency is “inactive”.

Q: With `CCCOc1ccc(C(=O)OCCN(CC)CC)cc1N` as the molecule, how does the Potency read?
A: The Potency was “inactive”.

Q: Which Potency does the source give for `CC[C@H](NC(C)C)[C@H](O)c1ccc(O)c2[nH]c(=O)ccc12` here?
A: The Potency was “inactive”.

Q: With `CN1CCN(c2c(F)cc3c(=O)c(C(=O)O)cn4c3c2OCN4C)CC1` as the molecule, how does the Potency read?
A: The Potency was “inactive”.

Q: For `Cc1ncc([N+](=O)[O-])n1CCO`, which Potency is on record?
A: Its Potency is “inactive”.

Q: With `NC(=O)c1cccc(N)c1` as the molecule, how does the Potency read?
A: Its Potency is “inactive”.

Q: Which Potency does the source give for `COc1cc(NS(=O)(=O)c2ccc(N)cc2)nc(OC)n1` here?
A: The Potency was “inactive”.

Q: With `CCCCCCNC(=O)n1cc(F)c(=O)[nH]c1=O` as the molecule, how does the Potency read?
A: Its Potency is “inactive”.

Q: Which Potency does the source give for `Cc1nnc(C(=O)NC(C)(C)c2nc(C(=O)NCc3ccc(F)cc3)c(O)c(=O)n2C)o1` here?
A: The Potency was “inactive”.

Q: For `Cc1noc(NS(=O)(=O)c2ccc(N)cc2)c1C`, which Potency is on record?
A: The Potency was “inactive”.

Q: Which Potency does the source give for `CC(=O)CC(c1ccccc1)c1c(O)c2ccccc2oc1=O` (stereo not drawn) here?
A: The Potency was “inactive”.

Q: For `O=c1oc2c(O)c(O)cc3c(=O)oc4c(O)c(O)cc1c4c23`, which Potency is on record?
A: Its Potency is “inactive”.

Q: Which Potency does the source give for `COc1cccc(N(C)C(=S)Oc2ccc3c(c2)CCCC3)n1` here?
A: The Potency was “inactive”.

Q: With `OC(Cn1cncn1)(Cn1cncn1)c1ccc(F)cc1F` as the molecule, how does the Potency read?
A: The Potency was “inactive”.

Q: With `COc1ccc(-c2ccc3cc(C(=O)O)ccc3c2)cc1C12CC3CC(CC(C3)C1)C2` as the molecule, how does the Potency read?
A: The Potency was “inactive”.

Q: Which Potency does the source give for `C[C@]12C=CC(=O)C=C1CC[C@@H]1[C@@H]2C(=O)C[C@@]2(C)[C@H]1CC[C@]2(O)C(=O)CO` here?
A: The Potency was “inactive”.
